# From PubChem BioAssay (NCI)
# The panel holds about 83,000 compounds, 20% with a hit somewhere; the sample as a whole holds those more often.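 Testing used 96-well plates and a 48-hour single-concentration exposure. Example: -40 means 40% of the starting cells died.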 A number with no mark means an inactive call. Calls of active or inactive are those of the source. The calls were made as follows: active = growth percent below 10; inactive = the rest.
# Legend:
# Assay in all cases: NCI-60 one-dose screen, 48 h (100 = growth as untreated, 0 = no growth, -100 = all killed)
# [1] = system: RPMI-8226 leukemia; conditions: 10 µM unless noted
# [2] = system: OVCAR-8 ovarian; conditions: 10 µM unless noted
# [3] = system: OVCAR-5 ovarian; conditions: 10 µM unless noted
# [4] = system: OVCAR-4 ovarian; conditions: 10 µM unless noted
# [5] = system: SK-OV-3 ovarian; conditions: 10 µM unless noted
# [6] = system: IGROV1 ovarian; conditions: 10 µM unless noted
# [7] = system: OVCAR-3 ovarian; conditions: 10 µM unless noted
# [8] = system: HS 578T breast; conditions: 10 µM unless noted
# [9] = system: NCI/ADR-RES ovarian; conditions: 10 µM unless noted
# [10] = system: T-47D breast; conditions: 10 µM unless noted
# [11] = system: BT-549 breast; conditions: 10 µM unless noted
# [12] = system: SW-620 colon; conditions: 10 µM unless noted
# [13] = system: MCF7 breast; conditions: 10 µM
# [14] = system: HCT-116 colon; conditions: 10 µM unless noted
# [15] = system: HCC-2998 colon; conditions: 10 µM unless noted
# [16] = system: KM12 colon; conditions: 10 µM unless noted
# [17] = system: MDA-MB-435 melanoma; conditions: 10 µM unless noted
Compound,growth [1],growth [2],growth [3] [%],growth [4] [%],growth [5],growth [6] [%],growth [7],growth [8],growth [9],growth [10],growth [11] [%],growth [12],growth [13],growth [14],growth [15],growth [16],growth [17]
COc1cc(OC)cc(N2C(=O)N(Cc3ccc(C(C)(C)C)cc3)c3ccccc3S2(=O)=O)c1,34.6%,96%,86.2,81.8,93.4%,86.4,92.2%,90.9%,73.2%,81.1%,99.6,82.2%,90.7%,76.2%,-46% (active),82.6%,–
COc1cc(C(=O)Nc2ccc(-c3nc4ccccc4[nH]3)cc2)cc(OC)c1OC,19.2%,27.1%,83.5,61.6,56.1%,46.8,9.3% (active),72.5%,52.5%,60%,60.6,14.7%,–,–,57.6%,33.8%,-25.2% (active)
CCCCCCCCCCOC(=O)c1ccccc1C(=O)OCCCC,101%,109%,103,115,114%,118,106%,118%,107%,106%,114,102%,102%,84.9%,108%,105%,–
O=C(c1ccccc1)N(C(=S)NCCc1ccc(Cl)cc1)c1ccc(Cl)cc1,62.5%,41.1%,81.3,88.8,104%,87.4,27.7%,62.5%,101%,45.5%,–,62.8%,20.8%,45.3%,61.9%,26.8%,37.9%
Cc1nc2ccccc2c(/C=C/c2ccccc2)c1C(=O)/C=C/c1ccc(Cl)cc1,-36.5% (active),20.9%,14.2,26.5,84.3%,14.9,-40.5% (active),27.9%,9.61% (active),13.4%,–,3.99% (active),14.2%,-5.14% (active),12.4%,21.4%,-9.81% (active)
CC1=C(C(=O)OCC2CCN(C(=O)OC(C)(C)C)CC2)[C@H](c2cccc(Br)c2)C2=C(CC(C)(C)CC2=O)N1,18.6%,21.7%,64.8,40,56%,35.9,30.9%,53.5%,25.3%,22%,–,28.2%,13.8%,17.7%,49.2%,25%,24.9%
COc1ccc(/C=C/C(=O)c2c(C)nc3ccccc3c2/C=C/c2ccccc2)cc1O,25.6%,30.9%,17.2,61.9,71.7%,34.7,13.6%,37.5%,17.7%,39.6%,–,19.4%,18.2%,12%,82.4%,35.6%,1.85% (active)
O=C(Nc1ccc(Br)cc1F)c1cc(F)ccc1O,-28.9% (active),8.95% (active),25.3,12.4,1.4% (active),19.2,9.86% (active),1.14% (active),9.89% (active),-3.86% (active),–,10.2%,3.43% (active),2.34% (active),17.8%,0.627% (active),-1.29% (active)
O=c1[nH]nnc2c1ncn2C1OC(CO)C(O)C1O (centres undefined),37.6%,95.9%,87.4,35.9,14.5%,32.7,41.7%,103%,39.5%,77.1%,97.7,63.3%,63.9%,51.8%,34.4%,60.7%,–
O=C(Nc1ccc(Br)cc1F)c1cc(I)ccc1O,-8.84% (active),9.66% (active),24.2,15.4,-10.4% (active),16.6,4.89% (active),7.43% (active),4.84% (active),-14% (active),–,14.1%,5.42% (active),5.43% (active),27.4%,6.15% (active),4.78% (active)
